# Tb PFK inh: blocks T. brucei phosphofructokinase | O15648 | AID 485367 | T. brucei PFK, ADP-Glo luminescence | Potency, µM (top dose mostly 57.5 µM), without a hit: at the highest dose activity, negative = inhibition, usual class: inhibitors | 330,000 compounds, 0.17% hits;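 also: potency is read from the fitted curve at half-maximal effect; 0% = uninhibited 1x PFK enzyme wells and -100% = no-enzyme wells; nearly all actives have a fitted effect of over 60% in size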
#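 Compounds were pin-transferred as a titration series up to 57 uM into substrate buffer (0.5 mM F6P, 0.1 mM ATP, pH 8.0), then 1.25 nM PFK was added and reactions ran 45 min before ADP-Glo detection.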
# VDR inhibitor: inhibitors of human vitamin D receptor; VDR-SRC2-3 peptide fluorescence polarization, 2 h; Potency, µM, for inactives: max response, negative = inhibition, hits mostly inhibitors; 400,000 compounds, 0.93% hits; AID 504847; also: potency is read from the fitted curve at half-maximal effect; % is scaled to controls: 0 for no effect and ±100 for the full control effect
#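 Measured by FP: displacement of SRC2-3 coactivator peptide from VDR by library compounds, following a two-hour ambient incubation.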
# PGK inhibitor: inhibitors of T. brucei phosphoglycerate kinase. P07378. PGK/GAPDH coupled, Kinase-Glo luminescence, 60 min. Potency, µM (highest dose often 57.5 µM), for inactives: top-dose activity change, negative = inhibition, most hits filed as inhibitors. 380,000 compounds, 0.043% hits. AID 602233; also: potency is read from the fitted curve at half-maximal effect; % is scaled to controls: 0 for no effect and ±100 for the full control effect; nearly all actives have a fitted effect of over 60% in size
# Target sequence (P07378 whole entry, looked up): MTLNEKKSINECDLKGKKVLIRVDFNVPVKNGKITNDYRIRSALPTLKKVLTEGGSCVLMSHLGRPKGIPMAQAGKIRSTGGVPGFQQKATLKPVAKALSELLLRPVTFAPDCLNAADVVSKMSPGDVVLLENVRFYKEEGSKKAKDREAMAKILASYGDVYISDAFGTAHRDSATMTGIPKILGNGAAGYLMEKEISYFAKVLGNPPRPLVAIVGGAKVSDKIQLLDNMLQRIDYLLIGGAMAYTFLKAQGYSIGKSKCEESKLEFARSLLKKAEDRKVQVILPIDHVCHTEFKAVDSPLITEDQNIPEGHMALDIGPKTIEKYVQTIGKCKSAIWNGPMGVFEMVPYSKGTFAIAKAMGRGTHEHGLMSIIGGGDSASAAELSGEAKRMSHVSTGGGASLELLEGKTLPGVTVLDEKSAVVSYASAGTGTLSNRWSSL
#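 Recombinant glycosomal PGK reaction used 1,3-bisphosphoglycerate generated in-well by GAPDH (100nM final) in 100mM TEA pH 7.6, 5mM MgCl2, 0.01% Tween-20. After 60 minutes at room temperature, ATP was read by Kinase-Glo Plus luminescence end-point.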
# GLS inhibitor: glutaminase GLS (human) inhibition; O94925; GLS enzymatic activity, qHTS titration; Potency, µM (titrated, usually from 45.5 µM), inactives show at the highest dose activity change, negative = inhibition, actives largely listed as inhibitors; 410,000 compounds, 0.21% hits; AID 624170; also: potency is read from the fitted curve at half-maximal effect; % is scaled to controls: 0 for no effect and ±100 for the full control effect
#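 hKGA in 45 mM KH2PO4 pH 8.2, 0.02% Tween-20 with pin-transferred compounds; 1 mM L-glutamine (stock) plus glutamate oxidase/HRP/Amplex Red coupling added. Fluorescence read initially and after 30 min at RT.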
# Pin1 inh: inhibitors of human Pin1. Q13526. Pin1 FP peptide displacement, HiFluor488, 10 min. Potency, µM (doses to about 115 µM), for inactives: at the top dose activity, negative = inhibition, usual class: inhibitors. 390,000 compounds, 0.009% hits; active = well fitted inhibition curve with a large enough effect in the polarisation, with a control signal flat, not every such curve was filed as active; inconclusive = small, poorly fitted or top-dose-only effect, or effect the other way, or a change in a side signal; inactive = no such curve, though single readings can be large or run the other way; the % refers to the polarisation; also: potency is read from the fitted curve at half-maximal effect; % is scaled to controls: 0 for no effect and ±100 for the full control effect
# Target sequence (Q13526 whole entry, looked up): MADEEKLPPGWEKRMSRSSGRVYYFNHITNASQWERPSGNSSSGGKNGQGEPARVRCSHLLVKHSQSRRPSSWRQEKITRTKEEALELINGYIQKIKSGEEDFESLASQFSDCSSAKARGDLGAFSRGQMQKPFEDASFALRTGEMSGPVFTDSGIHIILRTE
# USP1-UAF1 confirm: USP1-UAF1 deubiquitinase inhibition validated; Potency, µM (titrated, usually from 114 µM), inactives show top-dose activity change, negative = inhibition, most hits filed as inhibitors; Ub-Rhodamine cleavage, fluorescence kinetic read; 50 compounds, 50% hits; AID 540327; shares compounds with VDR inhibitor
# VDR inh confirm: confirmation of human vitamin D receptor inhibitors | VDR-coactivator inhibition assay, qHTS confirmation | shares compounds with VDR inhibitor | 840 compounds, 89% hits | Potency, µM, most hits filed as inhibitors | AID 602199; also: potency is read from the fitted curve at half-maximal effect
# VDR FP: blocks human VDR-coactivator binding in fluorescein assay | shares compounds with VDR inhibitor | VDR-coactivator binding, fluorescein fluorescence polarization | Potency, µM (doses to about 57.1 µM), for the others: top-dose activity change, negative = inhibition, hits mostly inhibitors | 840 compounds, 48% hits | AID 602200; also: potency is read from the fitted curve at half-maximal effect
# VDR bla: confirmation of human vitamin D receptor inhibitors in reporter cells | shares compounds with VDR inhibitor | VDR beta-lactamase reporter cells, FRET ratio; cells co-treated with VDR agonist LG190178 | Potency, µM (top dose mostly 46.1 µM), for inactives: at the highest dose activity change, negative = inhibition, most hits filed as inhibitors | 840 compounds, 23% hits | AID 602202; also: potency is read from the fitted curve at half-maximal effect; % is scaled to controls: 0 for no effect and ±100 for the full control effect
# VDR viability: cytotoxic in counter-screen for VDR inhibitors; cytotoxicity counter-screen, cell viability, qHTS; Potency, µM (series often up to 48.3 µM), without a hit: top-dose activity change, negative = cytotoxicity, most hits filed as cytotoxic; 840 compounds, 18% hits; shares compounds with VDR inhibitor;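 also: potency is read from the fitted curve at half-maximal effect; plate controls were DMSO for no effect and high-concentration cycloheximide for full effect; nearly all actives have a fitted effect of over 75% in size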
# * marks the source's active call; other numbers are inactive results; i = inactive; ? = inconclusive; · = no result given. Shown are actives, neighbours in structure and some others; about 1.1% of the full set was active somewhere. Unless noted, calls follow the shape of the dose curve; as a rule, active = well fitted curve in the direction sought with a large enough effect; inconclusive = small, poorly fitted or top-dose-only effect, or another doubt; inactive = no such curve, though single readings can be large; an effect the other way counts as inactive or inconclusive.
SMILES,Tb PFK inh,VDR inhibitor,PGK inhibitor,GLS inhibitor,Pin1 inh,VDR inh confirm,VDR FP,VDR bla,VDR viability,others
Cc1nn(-c2ccccc2)c(Cl)c1/C=N/NC(=O)OC(C)(C)C,0%,-10%,-4%,9%,?,·,·,·,·,
Cc1ccnc(NC(c2cc(C)ccc2O)c2ccc3cccnc3c2O)c1 (stereo unspecified),·,16µM*,·,?,-6%,13*,11µM*,?,-29%,
O=C(CCS(=O)(=O)c1nc(-c2ccc3c(c2)OCO3)cc(C(F)(F)F)n1)Nc1ccc(F)c(Cl)c1,·,8.9µM*,10%,-6%,?,7.1*,7.9µM*,23µM*,?,
Nc1c(C(=O)O)ccc2c1C(=O)c1ccccc1C2=O,-3%,-10%,-14%,?,-1%,·,·,·,·,
COc1cccc(-n2c(SCC(=O)Nc3ccc4c(c3)OCO4)nc3c([nH]c4ccccc43)c2=O)c1,·,1%,-4%,0%,16%,·,·,·,·,
COc1ccc(C(=O)N(Cc2cc(OC)c(OC)c(OC)c2)C2CCS(=O)(=O)C2)cc1Cl (stereo unspecified),·,8%,-8%,0%,-7%,·,·,·,·,
CN(C)S(=O)(=O)c1ccc2c(c1)/C(=C/c1cc3c([nH]1)CCCC3)C(=O)N2,-12%,-19%,6%,-2%,?,·,·,·,·,USP1-UAF1 confirm=47µM*
O=P1(O)OP(=O)(O)OP(=O)(O)O1.[Al],·,0%,·,·,·,·,·,·,·,
CCN(CC)CCN(C)C(=O)c1[nH]c(C(F)(F)F)nc1-c1ccccc1,·,·,·,14%,·,·,·,·,·,
O=C(COC(=O)CSc1ccc([N+](=O)[O-])cc1)NCCc1ccccc1,1%,-19%,7%,3%,-2%,·,·,·,·,
O=S(=O)(/N=C(/Sc1ccccc1)c1ccccc1)c1ccc(Cl)cc1,·,50µM*,·,·,23%,7.1*,16µM*,-2%,?,
COc1ccc(NC(=O)/C(Cl)=C(/Cl)S(=O)Cc2ccccc2)cn1 (stereo unspecified),-11%,14µM*,2%,-9%,1%,4.2*,?,?,?,
O=C(CCN1CCc2ccccc2CC1)c1ccc2c(c1)OCCO2,-13%,?,-6%,14%,7%,13*,11µM*,?,?,
CCN(CC)c1ccc(N=Cc2ccc([N+](=O)[O-])o2)cc1,-7%,?,-1%,32%,-1%,7.9*,2%,3%,-8%,
S=c1[nH]c(-c2ccccc2)cs1,-14%,?,4%,?,-17%,·,·,·,·,
CCOC(=O)c1c(N)sc(N)c1C(=O)OCC,4%,8.9µM*,i,30%,3%,4.7*,8.9µM*,1%,9%,
O=[N+]([O-])c1c(Nc2ccc(O)cc2)cc(N2CCOCC2)c2nonc12,-3%,-18%,-6%,-2%,2%,·,·,·,·,
COc1ccccc1NC(c1cccnc1)c1ccc2cccnc2c1O (stereo unspecified),?,50µM*,6%,26%,-14%,9.5*,?,-12%,-7%,
Nc1cc(S(=O)(=O)Nc2ccccc2Cl)ccc1N1CCCCC1,-7%,?,2%,32%,0%,7.1*,7.1µM*,-26%,-27%,
COc1ccc(/C=C/C(=O)c2ccc([N+](=O)[O-])o2)cc1OC,2%,18µM*,-9%,-13%,-3%,3.5*,3.5µM*,3.3µM*,17µM*,
O=c1oc2cc(OCc3ccc([N+](=O)[O-])cc3)ccc2c2c1CCCC2,0%,-2%,0%,2%,-2%,·,·,·,·,
CC(=O)N1CCC2(CC1)CN(c1cccc(-c3ccccc3)c1)C2,·,18%,·,·,·,·,·,·,·,
COc1ccccc1CNc1nc(Nc2cccc(-c3cnco3)c2)c2sccc2n1,·,·,·,4%,·,·,·,·,·,
CC1=C(CO)C(=O)OC([C@@H](C)C2CC[C@H]3C4C[C@H]5O[C@]56[C@@H](O)C=CC(=O)[C@]6(C)C4CC[C@]23C)C1 (stereo partly specified),1%,18µM*,-1%,-1%,5%,12*,10µM*,5.8µM*,?,
CCOC(=O)c1ncc2[nH]c3cccc(OC(C)C)c3c2c1C,·,-14%,·,·,·,·,·,·,·,
SMILES,Tb PFK inh,VDR inhibitor,PGK inhibitor,GLS inhibitor,Pin1 inh,VDR inh confirm,VDR FP,VDR bla,VDR viability,others
CC1CCN(c2oc(-c3ccc(OCc4ccccc4Cl)cc3)nc2C#N)CC1,·,-8%,·,·,3%,·,·,·,·,
C[C@@H]1c2ccccc2CN1CC1=NCCN1,·,3%,·,·,·,·,·,·,·,USP1-UAF1 confirm=-11%
COc1ccc(C)cc1NC(=O)Nc1ccccc1OCc1cc(=O)n2ccccc2n1,·,6%,5%,3%,6%,·,·,·,·,
COc1cccc(CNC(=O)Cn2ncn3nc(-c4cccs4)cc3c2=O)c1OC,·,2%,6%,-2%,17%,·,·,·,·,
Cc1cccc(NC(=O)CN2CCN(C(=O)CN3C(=O)NC4(CCCCC4C)C3=O)CC2)c1C (stereo unspecified),·,5%,i,-1%,-3%,·,·,·,·,
Cc1nc(NC(=O)c2ccccc2)sc1Cc1ccc2c(c1)OCO2,2%,-14%,-4%,7%,8%,·,·,·,·,
COc1cc2c(cc1OC)-c1cc3nc4ccccc4nc3n1C(C)(C)C2,·,7.1µM*,·,·,·,20*,?,?,-8%,USP1-UAF1 confirm=47µM*
COc1ccc(N2C(=O)c3ccccc3NC2c2ccc(OC)c(COc3ccc(NC(C)=O)cc3)c2)cc1 (stereo unspecified),·,-2%,·,·,38%,·,·,·,·,
CN1CCN(CCCN2c3ccccc3Sc3ccc(C(F)(F)F)cc32)CC1,4%,?,-2%,0%,-1%,·,·,·,·,USP1-UAF1 confirm=?
O=C(Cn1c(NCCO)nc2ccccc21)Nc1ccc2c(c1)OCCCO2,-8%,16%,2%,12%,3%,·,·,·,·,
O=C1C(Cl)=C(N2CCOCC2)C(=O)N1c1cccc(C(F)(F)F)c1,0%,35µM*,-2%,5%,-5%,30*,28µM*,7%,-4%,
COCCN1C(=O)C(CC(=O)Nc2ccc(C(=O)O)cc2)SC1=Nc1ccccc1 (stereo unspecified),2%,-20%,-1%,2%,-12%,·,·,·,·,
Cc1sc(NC(=O)C2CCCCC2C(=O)O)c(C(N)=O)c1-c1ccc(C(C)(C)C)cc1 (stereo unspecified),-7%,?,-4%,16%,-1%,·,·,·,·,

# Screens from PubChem BioAssay.
